In PubChem BioAssay (EPA / NIEHS):
Activity calls are given as the source filed them. How the source made its calls: active means hit-call score of the fitted dose curve at least 0.9, where 1 is the maximum; inactive means score below 0.9.

Assay: BSK_3C_Vis: BioMAP Diversity Plus: 3C Assay for Morphology Visualization (AID 2283025);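 further: fitted both ways so gain or loss versus DMSO counts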
Conditions: primary human endothelial cells (HUVEC)
Procedure, shortened: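 Human umbilical vein endothelial cells in the 3C system were imaged by light microscopy 24 h after chemical dosing to record cell morphology. Activity was fitted bidirectionally against DMSO as negative control and baseline; the endpoint serves as a background control.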

Row | Compound | outcome | AC50
1 | CC(C)Nc1nc(Cl)nc(NC(C)C)n1 | inactive | 
2 | OC(c1ccc(Cl)cc1)(c1ccc(Cl)cc1)C(Cl)(Cl)Cl |  | 16.3 µM (active)
3 | CNC(=O)N(C)c1nnc(C(C)(C)C)s1 | inactive | 
4 | Cn1c(-c2ccccc2)cc(-c2ccccc2)[n+]1C |  | 9.8 µM (active)
5 | CC1(C)C(C(=O)OC(C#N)c2cccc(Oc3ccccc3)c2)C1(C)C (stereo unspecified) |  | 39 µM (active)
6 | CCC(C)n1c(=O)[nH]c(C)c(Br)c1=O (stereo unspecified) | inactive | 
7 | COCC(=O)N(c1c(C)cccc1C)C(C)C(=O)OC (stereo unspecified) | inactive | 
8 | CSC(=O)c1c(C(F)F)nc(C(F)(F)F)c(C(=O)SC)c1CC(C)C |  | 13.7 µM (active)
9 | COP(=S)(OC)SCn1nnc2ccccc2c1=O | inactive | 
10 | CCOc1nc(F)cc2nc(S(=O)(=O)Nc3c(Cl)cccc3Cl)nn12 | inactive | 
11 | COC(=O)NS(=O)(=O)c1ccc(N)cc1 | inactive | 
12 | Cc1ccc(N=CN(C)C=Nc2ccc(C)cc2C)c(C)c1 |  | 16.3 µM (active)
13 | Clc1cccc(C(Cl)(Cl)Cl)n1 | inactive | 
14 | O=C(O)c1c(Cl)ccc2cc(Cl)cnc12 | inactive | 
15 | CC(C)(C)C(=O)C(Oc1ccc(Cl)cc1)n1cncn1 (stereo unspecified) | inactive | 
16 | CN=C=S | inactive | 
17 | CCOP(=S)(OCC)Oc1nc(Cl)n(C(C)C)n1 | inactive | 
18 | Nc1cnn(-c2ccccc2)c(=O)c1Cl |  | 39 µM (active)

Row | Compound | outcome | AC50
19 | CC1(C)CON(Cc2ccccc2Cl)C1=O | inactive | 
20 | CCCC(=NOCC)C1=C(O)CC(CC(C)SCC)CC1=O (stereo unspecified) |  | 39 µM (active)
21 | CO/N=C(/C1=NOCCO1)c1ccccc1Oc1ncnc(Oc2ccccc2Cl)c1F |  | 20 µM (active)
22 | CC1(C)CCC(=Cc2ccc(Cl)cc2)C1(O)Cn1cncn1 (stereo unspecified) | inactive | 
23 | Cc1cc(C)nc(Nc2ccccc2)n1 | inactive | 
24 | N#Cc1c[nH]cc1-c1cccc2c1OC(F)(F)O2 |  | 11.2 µM (active)
25 | COc1cc(Cl)c(OC)cc1Cl | inactive | 
26 | CC(C)NC(=O)N1CC(=O)N(c2cc(Cl)cc(Cl)c2)C1=O | inactive | 
27 | CCCCC(C#N)(Cn1cncn1)c1ccc(Cl)cc1 (stereo unspecified) |  | 9.8 µM (active)
28 | CC(C)C1(C)N=C(c2ncccc2C(=O)O)NC1=O (stereo unspecified) | inactive | 
29 | CC1(C)C(C=C(Cl)Cl)C1C(=O)OC(C#N)c1cccc(Oc2ccccc2)c1 (stereo unspecified) | inactive | 
30 | CCCCC(O)(Cn1cncn1)c1ccc(Cl)cc1Cl (stereo unspecified) | inactive | 
31 | Cc1nc(N(C)C)nc(OC(=O)N(C)C)c1C | inactive | 
32 | Clc1nc(Cl)nc(Nc2ccccc2Cl)n1 | inactive | 
33 | COC(=O)N(C(=O)N1CO[C@@]2(C(=O)OC)Cc3cc(Cl)ccc3C2=N1)c1ccc(OC(F)(F)F)cc1 | inactive | 
34 | Nc1c(Cl)c(F)nc(OCC(=O)O)c1Cl | inactive | 
35 | CCOP(=O)(OCC)Oc1nc(Cl)c(Cl)cc1Cl |  | 16.3 µM (active)
36 | COc1ccc(-c2ccccc2)cc1NNC(=O)OC(C)C | inactive | 
